# According to PubChem BioAssay:
# Active and inactive are the calls of the source. Unless noted, no rule for the calls is given here.
# Experiments:
# [1] = HepG2 liver cancer cell viability effects, profiling panel, resazurin fluorescence, 24 h, PK04 Diversity Set (AID 1172); conditions: higher = more signal; also: test concentration not given here
# [2] = basal S. cerevisiae growth modulation, no modifier, primary screen, OD600, strain BY4716, 24 h, basal condition (AID 1173); conditions: OD600, 24 h, higher = more signal, called active from +8 up or from −8 down
# [3] = MM1S myeloma cell viability, profiling panel, resazurin fluorescence, basal, 24 h, PK04 Diversity Set (AID 1174); conditions: higher = more signal, called active from +8 up or from −8 down;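 also: MM1S multiple myeloma cell line; test concentration not given here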
# [4] = biological target: Dihydroorotate dehydrogenase (quinone), mitochondrial (Plasmodium falciparum (isolate 3D7)) (UniProt Q08210); assay: PfDHODH enzyme inhibitors, primary screen, biochemical, C-terminal His tag, absorbance 600 nm (AID 1175); conditions: DCIP absorbance 600 nm, higher = more signal, called active from +8 up or from −8 down;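 also: recombinant parasite enzyme with a five histidine tag at its C terminus; test concentration not given here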
# [5] = P. aeruginosa biofilm formation inhibitors, primary screen, strain PAO1, LB-PBS medium, absorbance 600 nm (AID 1176); also: test concentration not given here; conditions: P. aeruginosa PAO1 growth/biofilm, A600, 12 h; higher = more signal
# [6] = S. cerevisiae RM11-1a growth modifiers, primary screen, strain RM11-1a, OD600, basal, 24 h (AID 1177); conditions: OD600, 24 h, higher = more signal, called active from +8 up or from −8 down;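 also: cultures grown under basal conditions with no added stressor; test concentration not given here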
# [7] = E. coli acrAB mutant growth effects, primary screen, E. coli filamentation inducers, strain DRC39, OD650, 24 h (AID 1178); conditions: higher = more signal, called active from +8 up or from −8 down;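 also: growth measured as culture turbidity by optical density at 650 nm; test concentration not given here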
# [8] = E. coli acrAB mutant growth effects, primary screen, E. coli filamentation inducers, strain DRC39, OD650, 48 h (AID 1179);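 also: screen aims at cell division blockers that make cells filament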; conditions: E. coli DRC39 delta-acrAB growth, higher = more signal, called active from +8 up or from −8 down
# [9] = RPMI8226 myeloma cell viability, profiling panel, resazurin fluorescence, basal, 24 h, PK04 Diversity Set (AID 1180); conditions: higher = more signal;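 also: RPMI8826 multiple myeloma cell line at 5000 cells per well; test concentration not given here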
# [10] = biological target: E3 ubiquitin-protein ligase XIAP (Homo sapiens) (UniProt P98170); assay: XIAP binders, primary screen, biophysical, small-molecule microarray, fluorescence 635 nm (AID 1181); conditions: small-molecule microarray binding, higher = more signal;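 also: score merges 667 nm emission and signal to noise over triplicate slides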
# Sequence of E3 ubiquitin-protein ligase XIAP (Homo sapiens) (P98170 whole entry, looked up): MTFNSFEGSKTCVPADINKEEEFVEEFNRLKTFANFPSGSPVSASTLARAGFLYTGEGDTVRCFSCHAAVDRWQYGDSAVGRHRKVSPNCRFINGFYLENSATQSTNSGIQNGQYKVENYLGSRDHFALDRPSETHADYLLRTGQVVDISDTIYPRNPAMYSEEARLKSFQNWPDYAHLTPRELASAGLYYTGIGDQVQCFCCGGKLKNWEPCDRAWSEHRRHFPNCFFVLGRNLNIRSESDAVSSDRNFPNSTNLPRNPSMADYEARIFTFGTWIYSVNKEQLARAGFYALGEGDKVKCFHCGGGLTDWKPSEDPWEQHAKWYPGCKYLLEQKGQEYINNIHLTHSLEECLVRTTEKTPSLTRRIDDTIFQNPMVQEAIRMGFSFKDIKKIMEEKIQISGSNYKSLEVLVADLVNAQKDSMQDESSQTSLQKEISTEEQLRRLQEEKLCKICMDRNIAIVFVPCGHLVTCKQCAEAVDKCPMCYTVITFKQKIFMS
# Sequence of Dihydroorotate dehydrogenase (quinone), mitochondrial (Plasmodium falciparum (isolate 3D7)) (Q08210 whole entry, looked up): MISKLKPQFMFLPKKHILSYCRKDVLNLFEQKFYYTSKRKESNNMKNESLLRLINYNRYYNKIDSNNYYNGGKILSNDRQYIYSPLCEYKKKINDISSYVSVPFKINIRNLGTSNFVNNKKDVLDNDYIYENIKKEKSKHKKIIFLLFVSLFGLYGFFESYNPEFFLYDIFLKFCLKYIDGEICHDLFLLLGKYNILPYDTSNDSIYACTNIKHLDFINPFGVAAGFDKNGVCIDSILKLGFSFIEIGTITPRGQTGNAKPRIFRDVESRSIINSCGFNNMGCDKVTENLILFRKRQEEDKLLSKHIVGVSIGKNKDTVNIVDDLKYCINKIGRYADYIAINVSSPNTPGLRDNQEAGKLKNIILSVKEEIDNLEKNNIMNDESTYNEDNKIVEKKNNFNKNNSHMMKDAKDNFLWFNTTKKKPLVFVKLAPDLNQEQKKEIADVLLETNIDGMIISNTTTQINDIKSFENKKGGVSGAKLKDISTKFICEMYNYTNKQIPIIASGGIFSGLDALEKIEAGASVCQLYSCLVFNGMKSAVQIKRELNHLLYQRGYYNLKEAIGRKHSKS
Structure (SMILES),z-score [1],z-score [2],z-score [3],composite z-score [4],z-score [5],z-score [6],z-score [7],z-score [8],z-score [9],composite z-score [10]
COC(=O)[C@H](CCSC)NC(=O)CC=C[C@@H](C)CO,-0.838,0.0957 (inactive),0.311 (inactive),0.521 (inactive),-0.895 (inactive),0.489 (inactive),-1.07 (inactive),-0.576 (inactive),0.475,0.262
O=C(NN=C1C[C@@H](O)[C@@H](O)[C@@H]2[C@@H]3C(=O)N(Cc4ccccc4)C(=O)[C@@H]3CC[C@H]12)OCc1ccccc1,0.604,-0.921 (inactive),1.14 (inactive),-0.993 (inactive),0.471 (inactive),-0.948 (inactive),0.59 (inactive),-0.783 (inactive),0.9,-0.21
CC(CCN1CCCCc2nc(C)c(C)cc21)=NO[C@@H](C)c1cc(-c2c(C)cc(C)cc2C)no1,1.18,-6.11 (inactive),0.862 (inactive),-0.525 (inactive),-0.467 (inactive),-0.62 (inactive),0.777 (inactive),0.935 (inactive),1.51,0.626
CC(C)C(=O)N[C@H]1CCCN1C(=O)C=Cc1ccccc1,-0.274,0.881 (inactive),-0.46 (inactive),0.581 (inactive),0.897 (inactive),1.18 (inactive),-0.0435 (inactive),-0.898 (inactive),-1.03,-0.0476
CC(CCC(=O)OC[C@H]1O[C@H](C#Cc2ccccc2)C=C[C@@H]1Oc1ccc(C)cc1)=NOC(C)CN1CCCCc2nc(C)c(C)cc21 (stereo not given in full),0.172,0.546 (inactive),-0.0229 (inactive),-0.669 (inactive),0.311 (inactive),0.46 (inactive),0.125 (inactive),-0.116 (inactive),0.304,-0.102
Cc1ccc(C(C)C)n1C(=O)OC(C)(C)C,-0.728,-0.947 (inactive),-1.46 (inactive),-1.24 (inactive),1.01 (inactive),-1.18 (inactive),0.32 (inactive),-0.113 (inactive),-1.65,-0.0509
C=CC[C@@H]1C=CC(ON=C(C)C)[C@@H](CO)O1 (stereo not given in full),-0.689,0.381 (inactive),-0.389 (inactive),0.532 (inactive),-0.254 (inactive),1.1 (inactive),0.832 (inactive),-1.16 (inactive),0.283,-0.267
CO[C@H]1COC(=O)[C@H](CCSC)NC(=O)CC=C[C@@H](C)[C@H](OC)COC(=O)[C@@H](OCc2ccccc2)C=C[C@@H]1C,0.81,-0.41 (inactive),-0.059 (inactive),-0.611 (inactive),-1.38 (inactive),-0.208 (inactive),0.345 (inactive),0.238 (inactive),0.519,-0.0965
COC(=O)CC=C[C@@H](C)[C@@H](C=NOC[C@@H](C)[C@H](OCc1ccccc1)C(C)C)OC,-1.01,0.285 (inactive),0.405 (inactive),0.957 (inactive),-0.892 (inactive),0.169 (inactive),-0.213 (inactive),-0.442 (inactive),-0.286,-0.118
CC1(C)O[C@H]2O[C@H]([C@H](O)CON=C3[C@H]4CCn5c(=O)n(-c6ccccc6)c(=O)n5[C@H]4[C@H](O)[C@@H]4O[C@H]34)[C@H](O)[C@H]2O1,-0.294,-0.139 (inactive),0.159 (inactive),-0.327 (inactive),0.593 (inactive),-0.894 (inactive),0.483 (inactive),-0.516 (inactive),0.343,-0.0767
CC(C)[C@H](NC(=O)OC(C)(C)C)[C@@H](O)CC(=O)C(C)(C)C,0.365,0.289 (inactive),-0.809 (inactive),0.525 (inactive),0.593 (inactive),0.942 (inactive),0.599 (inactive),0.311 (inactive),-0.816,-0.111
COC(=O)[C@@H]1CC[C@H](C)[C@@H](c2ccc(Br)cc2)N1C[C@H](O)CN=[N+]=[N-],-0.413,-6.28 (inactive),-0.666 (inactive),0.294 (inactive),1.09 (inactive),0.347 (inactive),-0.78 (inactive),-1.18 (inactive),0.385,-0.122
